The supplement of paper PMC7411054

Columns and labels:
Assay in all cases: lowest phenotypically active concentration; higher = less potent
Conditions in all cases: treatment time: 24 h
A549-CANX-COX4 = tested on: A549-CANX-COX4
Outline: (§1)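 The reporter lines, fifteen in total and built by gene editing in A549, HepG2 and WPMY1 cells, used BFP for segmentation alongside GFP and RFP/FusionRed markers. Each was treated at 0.3, 1, 3 or 9 µM for 24 h in four wells and then imaged live, with live-cell features normalised to solvent control wells. Deviation meant ≥3 of 4 wells beyond the 95th percentile of control Euclidean distances; reproducibility meant a median replicate Pearson correlation above the 95th percentile of non-replicates. Only conditions meeting both were scored as phenotypically active.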

A549-TP53BP1-CLTA = tested on: A549-TP53BP1-CLTA
Outline: as §1

HepG2-ACTB-RAB5A = tested on: HepG2-ACTB-RAB5A
Outline: as §1

HepG2-CANX-COX4 = tested on: HepG2-CANX-COX4
Outline: as §1

HepG2-TUBA1B-RELA = tested on: HepG2-TUBA1B-RELA
Outline: as §1

WPMY1-CANX-COX4 = tested on: WPMY1-CANX-COX4
Outline: as §1

WPMY1-TUBA1B-RELA = tested on: WPMY1-TUBA1B-RELA
Outline: as §1

Measured: lowest phenotypically active concentration

COc1cc2ncn(-c3cc(OCc4ccccc4C(F)(F)F)c(C(N)=O)s3)c2cc1OC
1 µM: A549-CANX-COX4 | A549-TP53BP1-CLTA | WPMY1-CANX-COX4
≤ 0.3 µM: all other assays above

COc1ccc2c(Oc3ccc(NC(=O)c4c(C)n(CC(C)(C)O)n(-c5ccccc5)c4=O)nc3)ccnc2c1
9 µM: HepG2-CANX-COX4 | HepG2-TUBA1B-RELA

Cc1ccc(S(=O)(=O)/C=C/C#N)cc1
9 µM: WPMY1-CANX-COX4

CCN1CCN(c2cc(-c3ccc(F)cc3)c3c(n2)CCCCCC3)CC1 [blonanserin]
9 µM: A549-TP53BP1-CLTA | HepG2-ACTB-RAB5A | HepG2-CANX-COX4 | WPMY1-TUBA1B-RELA
3 µM: HepG2-TUBA1B-RELA

CC(C)CCN1c2nc(Nc3cc(F)c(O)c(F)c3)ncc2N(C)C(=O)C1C (stereo not given)
not listed: A549-CANX-COX4
3 µM: all other assays above

Cc1c2oc3c(C)ccc(C(=O)NC4C(=O)NC(C(C)C)C(=O)N5CCCC5C(=O)N(C)CC(=O)N(C)C(C(C)C)C(=O)OC4C)c3nc-2c(C(=O)NC2C(=O)NC(C(C)C)C(=O)N3CCCC3C(=O)N(C)CC(=O)N(C)C(C(C)C)C(=O)OC2C)c(N)c1=O (stereo not given) [Actinomycin D]
≤ 0.3 µM: all assays above

O=c1[nH]cc(F)c(=O)[nH]1 [5-Fluorouracil]
3 µM: A549-CANX-COX4 | HepG2-ACTB-RAB5A | HepG2-CANX-COX4 | HepG2-TUBA1B-RELA
9 µM: A549-TP53BP1-CLTA

COc1cc2c(NC3CCN(C(C)C)CC3)nc(C3CCCCC3)nc2cc1OCCCN1CCCC1
3 µM: A549-CANX-COX4 | A549-TP53BP1-CLTA | HepG2-CANX-COX4
≤ 0.3 µM: HepG2-TUBA1B-RELA
1 µM: all other assays above

O=c1cc(-c2cccc3c2Sc2ccccc2S3)oc(N2CCOCC2)c1
3 µM: HepG2-ACTB-RAB5A | HepG2-CANX-COX4
9 µM: HepG2-TUBA1B-RELA | WPMY1-CANX-COX4

Oc1ccc(Nc2nc(-c3ccc(Cl)cc3)cs2)cc1
9 µM: A549-TP53BP1-CLTA | HepG2-CANX-COX4 | WPMY1-TUBA1B-RELA
3 µM: A549-CANX-COX4 | WPMY1-CANX-COX4

CC[C@H](C)[C@H](NC(=O)OCc1ccccc1)C(=O)N[C@@H](CCC(=O)OC(C)(C)C)C(=O)N[C@@H](C)C(=O)N[C@H](C=O)CC(C)C
≤ 0.3 µM: all assays above

CCOc1cc(N2CCC(O)CC2)ccc1Nc1ncc2c(n1)N(C)c1ccccc1C(=O)N2C
9 µM: A549-CANX-COX4 | A549-TP53BP1-CLTA | WPMY1-TUBA1B-RELA
3 µM: all other assays above

CCN1CCN(C(c2cccnc2)c2cc(Cl)c3cccnc3c2O)CC1 (stereo not given)
3 µM: A549-CANX-COX4 | A549-TP53BP1-CLTA
not listed: WPMY1-TUBA1B-RELA
9 µM: all other assays above

CCN(CC)CCCC(C)Nc1ccnc2cc(Cl)ccc12 (stereo not given) [chloroquine]
1 µM: HepG2-TUBA1B-RELA
9 µM: A549-TP53BP1-CLTA | HepG2-CANX-COX4 | WPMY1-TUBA1B-RELA
3 µM: HepG2-ACTB-RAB5A | WPMY1-CANX-COX4
